Sampled rows, rich in hits. Any-hit rate of the full collection: about 3.1%.
ABHD5 PLIN5 PPI: ABHD5-PLIN5 interaction inhibitors, primary screen, cell lysate, split luciferase complementation, luminescence; Perilipin-5 (Homo sapiens) + 1-acylglycerol-3-phosphate O-acyltransferase ABHD5 (Homo …; Split G. princeps luciferase complementation, 4 h; inhibition, % at 4 µM; 360,000 compounds, 0.78% hits; AID 602281, 2012;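 active = inhibition above the mean inhibition across every tested compound plus 3 SD, cut at about 22% in these data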;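 note: 0% = DMSO only wells and the 100% control is not disclosed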
Target sequence (Q00G26 whole entry, looked up): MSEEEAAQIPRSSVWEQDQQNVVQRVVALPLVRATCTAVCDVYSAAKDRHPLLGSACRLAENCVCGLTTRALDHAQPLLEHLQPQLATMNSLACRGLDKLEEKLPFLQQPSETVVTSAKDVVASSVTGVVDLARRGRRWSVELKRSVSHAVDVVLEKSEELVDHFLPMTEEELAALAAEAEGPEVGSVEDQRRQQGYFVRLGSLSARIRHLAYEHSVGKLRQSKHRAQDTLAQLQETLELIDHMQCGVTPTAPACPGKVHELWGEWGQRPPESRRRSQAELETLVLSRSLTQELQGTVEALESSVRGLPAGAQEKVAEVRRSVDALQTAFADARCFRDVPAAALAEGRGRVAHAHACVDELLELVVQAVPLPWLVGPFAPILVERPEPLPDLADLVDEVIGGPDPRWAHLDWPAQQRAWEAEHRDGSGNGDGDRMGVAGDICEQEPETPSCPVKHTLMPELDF
Target sequence (Q8WTS1 whole entry, looked up): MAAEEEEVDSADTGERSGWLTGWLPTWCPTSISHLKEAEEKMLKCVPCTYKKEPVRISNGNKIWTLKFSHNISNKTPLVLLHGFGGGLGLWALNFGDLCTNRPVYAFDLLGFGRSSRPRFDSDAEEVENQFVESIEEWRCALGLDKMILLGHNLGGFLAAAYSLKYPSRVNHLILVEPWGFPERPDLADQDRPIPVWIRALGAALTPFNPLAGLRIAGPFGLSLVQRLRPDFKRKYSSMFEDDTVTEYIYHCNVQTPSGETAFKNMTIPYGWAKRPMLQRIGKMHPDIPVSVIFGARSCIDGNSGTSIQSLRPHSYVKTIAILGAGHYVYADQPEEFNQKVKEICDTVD
CF NFkB inh: inhibitors of PAF-induced NF-kB signaling, primary screen, cell-based, GFP fluorescence, uHTS | KKLEB NF-kB-GFP reporter, GFP fluorescence overnight | inhibition, % at 5 µM | 360,000 compounds, 0.86% hits | AID 588850, 2011;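 active = at least 50% inhibition at 5 µM, scaled per plate between neutral and stimulator controls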;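 note: PAF is a Pseudomonas aeruginosa culture filtrate used as stimulus; plate controls were PAF-stimulated DMSO wells for no effect and unstimulated DMSO wells for full effect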
KKLEB tox: cytotoxicity in KKLEB CF airway cells, primary screen, cytotoxicity control for CF NF-kB inhibitor project, cell-based, uHTS, fluorescence assay plates; AID 602141, 2011; activity change (cytotoxicity), % at 5 µM; KKLEB CF airway cells viability, ATPlite luminescence, overnight; active compounds read low; cells stimulated with P. aeruginosa culture filtrate; 360,000 compounds, 0.36% hits;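 active = corrected activity change at or below -50% at 5 µM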
MITF TRPM1 inh: inhibitors of MITF-dependent TRPM1 promoter reporter, primary screen, cell-based, SK-MEL-5, single point, luciferase. 330,000 compounds, 0.83% hits. SK-MEL-5 TRPM1 promoter luciferase, 24 h. inhibition, % at 12.5 µM;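 active = mean inhibition across replicates of 60% or more, whatever share of single replicates reaches that level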
HIF-2a block: HIF-2a reporter inhibitors, primary screen, luminescence, 786-0 RCC cells | 786-0 RCC cells HIF-2a reporter, luciferase luminescence, overnight | inhibition, % at 18.8 µM | 360,000 compounds, 0.72% hits | AID 624352, 2012;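 active = inhibition of the luminescence signal of 40% or more relative to plate controls, in a single-dose primary screen at 18.75 µM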
Peg3 prom inh: Peg3 promoter-driven luciferase inhibitors, primary screen, cell-based, HeLa, luciferase luminescence | HeLa PEG-Prom luciferase reporter, overnight | inhibition, % at 20 µM | 360,000 compounds, 1.7% hits;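 active = inhibition of at least 50% at 20 µM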
* hit, by the source's call; nt = not tested or not shown.

SMILES | ABHD5 PLIN5 PPI | CF NFkB inh | KKLEB tox | MITF TRPM1 inh | HIF-2a block | Peg3 prom inh
NC(N)=N/N=C/c1ccc(Cl)c(Cl)c1 | 5.5 | 5.0 | 3.5 | nt | 4.6 | 99.5*
CC(C)NC1CCC(Nc2ccnc3cc(Cl)ccc23)CC1 (centres undefined) | 6.5 | -9.3 | 2.1 | 25.3 | -30.2 | 11.7
CCn1cc(C(=O)NCCCN2CC(C)CC(C)C2)c(=O)c2cc(S(=O)(=O)N(C)C3CCCCC3)ccc21 (centres undefined) | 10.2 | 0.5 | -10.5 | -6.6 | 30.3 | 72.6*
CCN(CC(=O)Nc1ccc2c(c1)OCCO2)C(=O)c1ccc([N+](=O)[O-])s1 | -6.3 | -9.8 | -4.2 | 70.7* | -20.7 | -32.0
CCN1CCN(CCCN(Cc2ccco2)C(=S)Nc2ccc(Cl)c(C)c2)CC1 | -6.1 | 7.7 | -4.4 | 8.8 | 15.5 | -11.0
Cc1ccc(C(=O)N/C(=C\c2ccc(-c3ccccc3[N+](=O)[O-])o2)C(=O)NCCCN(C)C)cc1 | -15.3 | 7.5 | 1.0 | 69.8* | 1.9 | -34.3
Cc1ccc2c(c1)C(=O)N1c3cc(C)c(C)cc3NC(=O)C1C(=O)N2 (centres undefined) | 6.2 | -10.3 | 0.9 | nt | 3.4 | 5.5
O=C1NC(=NCc2ccccc2)S/C1=C/c1ccc(O)cc1 | 8.4 | 52.6* | -43.1 | 30.9 | 9.9 | 32.2
COc1ccc(CC(N)c2csc(NC(=O)CCc3ccccc3)n2)cc1 (centres undefined) | -13.4 | -3.5 | -7.3 | nt | -11.8 | 32.6
CCOC(=O)C1CCN(C(=O)CCc2c(C)nc3c(-c4ccc(F)cc4)c(C)nn3c2C)CC1 | -1.2 | 19.5 | -17.7 | nt | 27.8 | 25.9
O=C(NC(=S)Nc1ccc(CN2CCOCC2)cc1)c1ccc([N+](=O)[O-])cc1 | -8.2 | -8.7 | 3.9 | -6.6 | 15.4 | 11.7
CCCOc1ccc(/C(CC)=N/NC(=O)C2(C)CC2(Br)Br)cc1 (centres undefined) | -6.5 | 34.2 | -51.6* | -10.7 | 1.6 | 8.9
COc1ccc(CCNC(=O)C2(C)CCC(=O)N2Cc2ccc(F)cc2Cl)cc1OC (centres undefined) | -9.2 | 3.1 | -2.0 | -1.1 | 13.2 | -3.0
COc1ccc(C(=O)Nc2sc3c(c2C#N)CCN(C(C)=O)C3)cc1 | 2.7 | -4.7 | -8.7 | 16.9 | -28.9 | -7.3
Clc1cccc(CN2CCc3c([nH]c4ccccc34)C2)c1 | 4.5 | -10.4 | -25.9 | 9.3 | 28.1 | 59.6*
CCC(C)(C)c1ccc(OCCCC[n+]2cccc(C)c2)c(C(C)(C)CC)c1 | 22.7* | 60.1* | -48.3 | 98.0* | 31.9 | 100.8*
Cc1ccc2c(=O)n3c(nc2c1)C(Cc1ccc(O)cc1)NC(=O)c1cc2ccccc2cc1-3 (centres undefined) | 6.5 | -6.8 | -10.7 | nt | 0.7 | 62.2*
O=C(NCCS(=O)(=O)NCCc1ccccc1)c1ccc2c(c1)OCO2 | 12.4 | 12.7 | 13.3 | -103.3 | -158.1 | -254.8
O=[N+]([O-])c1cc(Cl)cc2c1nc(NCCO)c1ccccc12 | 1.3 | -36.0 | 1.8 | 4.8 | 5.6 | 1.8
COc1cccc(/C=N/NC(=O)c2cnn(-c3ccccc3)c2N)c1 | -1.9 | -0.1 | -1.9 | -52.0 | -221.1 | -151.1
CN(Cc1ccc(Cl)cc1)C(=O)CNC(=O)C12CC3CC(CC(C3)C1)C2 | -8.3 | 8.5 | -8.7 | 5.1 | 13.6 | 2.3
CC(C)(C)S(=O)N1Cc2cc(C(=O)NCc3ccc4c(c3)OCO4)nc(-c3cccc(-c4cc5ccccc5o4)c3)c2[C@@H]1CCO (some centres undefined) | 23.6* | 13.5 | -9.8 | nt | 2.7 | 32.6
Cc1ccc(OC(=O)c2oc3ccc(F)cc3c2C)c(C)c1 | -9.8 | 53.3* | -69.0* | -0.2 | -114.0 | -52.8
CC(C)[C@@H]1CC[C@@H](C)C[C@H]1OC(=O)C[n+]1cc(-c2ccc(Cl)cc2)n2c1CCCCC2 | 13.2 | 47.7 | -44.3 | 78.7* | -15.2 | 49.7
Cc1ccc2c(c1)C(=O)C(=O)N2Cc1ccc(F)cc1 | 16.4 | 3.2 | -16.3 | 11.9 | 9.2 | 9.9
SMILES | ABHD5 PLIN5 PPI | CF NFkB inh | KKLEB tox | MITF TRPM1 inh | HIF-2a block | Peg3 prom inh
CCCCOc1ccc(-c2cc(C(=O)NNC(=S)NCC)c3ccccc3n2)cc1 | -10.1 | 67.3* | -89.3* | -0.4 | -43.9 | -36.7
CCC(=O)N1CCc2cc(Br)cc(S(=O)(=O)N(C)c3ccc(OC)cc3)c21 | 5.5 | -4.8 | -5.7 | 4.3 | 14.0 | 24.1
COc1ccc(CCNC(=O)c2ccc3c(c2)OCO3)cc1 | -1.7 | 5.3 | -1.0 | -39.7 | -118.7 | -106.5
CCOCc1c(C(=O)NC2=Nc3ccccc3NC(CC)=C2C(=O)OCC)oc2ccccc12 | -2.8 | 86.2* | -98.8* | 1.3 | -9.4 | 65.5*
OC(CNCCc1ccc(C(F)(F)F)cc1)COc1ccc2ccccc2c1 (centres undefined) | -11.6 | 11.5 | -12.5 | 13.5 | 15.4 | 100.6*
Cc1c(C(=O)N2CCC(C)CC2)sc2ncnc(N3CCN(c4ccccc4)CC3)c12 | -2.3 | 7.0 | 3.7 | -2.0 | -26.7 | 23.5
O=C(Nc1ccc(Cl)c(Cl)c1)Nc1ccc(Br)cc1F | -2.0 | 71.2* | -63.8* | -4.8 | -195.4 | -24.3
O=C(N/N=C/c1ccccn1)c1cc(-c2ccc(Br)cc2)nc2ccccc12 | 3.8 | -27.2 | 5.0 | 66.5* | -30.1 | 75.2*
CCOC(=O)/C=c1\s/c(=C\c2ccccc2C)c(=O)n1CC(=O)NCc1ccc2c(c1)OCO2 | -1.9 | 37.5 | -58.4* | 7.0 | -6.6 | 13.7
O=C(NCCc1ccccc1)c1ccc(NC(=O)C2CCC2)cc1 | 1.3 | -11.5 | 1.3 | -53.9 | -175.2 | -130.1
CC1=NN(c2ccccc2)C(=O)/C1=C\C=C\c1ccccc1 | 22.4* | -2.3 | 7.1 | nt | 87.3* | 71.0*
COc1ccc(C2c3ccc(O)cc3Oc3ncn(CCN4CCOCC4)c(=N)c32)cc1OC (centres undefined) | -1.6 | 3.1 | 2.0 | -7.1 | 10.4 | -2.8
Cc1ccc(NC(=O)COC(=O)c2sccc2C)cc1S(=O)(=O)N1CCOCC1 | -7.6 | 7.7 | -7.8 | -15.4 | -11.5 | -5.3
O=C(CCl)NNC(=O)c1c(O)c2ccccc2[nH]c1=O | 3.0 | -9.4 | -2.6 | 3.9 | -26.4 | 58.4*
O=C(O)CC1(CC(=O)Nc2cc(C(F)(F)F)cc(C(F)(F)F)c2)CCCCC1 | -6.8 | 5.4 | 6.3 | 1.6 | -6.7 | 16.7
O=[N+]([O-])c1ccc(C=Nc2ccc(Cl)c([N+](=O)[O-])c2)s1 | -14.1 | 25.0 | -7.8 | 71.4* | -3.2 | 80.6*
CCOc1ccc(S(=O)(=O)N2CCN(C(=O)c3ccccc3Cc3ccccc3)CC2)cc1 | -1.8 | 12.5 | -11.3 | -12.2 | 4.1 | 2.6
Oc1ccc(C[C@H]2CN([C@@H](Cc3cccc(O)c3)CN3CCC[C@@H]3CN3C(=S)NC[C@@H]3Cc3ccccc3)C(=S)N2CC2CCCCC2)cc1 | 23.3* | 47.8 | -17.7 | nt | -58.3 | 105.0*
